# Hits are enriched below; roughly 19% of the tested compounds scored in any of these assays.
# HT1080-NT tox = kills 2HG-producing HT-1080-NT fibrosarcoma cells. AID 686970. Potency, µM (doses to about 46.1 µM), actives largely listed as cytotoxic. 360,000 compounds, 1.6% hits. HT-1080-NT fibrosarcoma viability, CellTiter-Glo ATP luminescence, 48 h;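 note: NT is the 2HG producing partner of a matched IDH1 knockdown line; nearly all actives have a fitted effect of over 55% in size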
#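 Compounds were tested in concentration-response format on HT-1080-NT cells for 48 hours at 37 degrees C. Cell viability came from CellTiter-Glo luminescence; curves were classified by r2, response magnitude and activity.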
# IL-1B inflam inh = inhibitors of inflammasome signaling (IL-1 beta secretion). activity change, % at 57.5 µM. 360,000 compounds, 4.7% hits. THP-1 LPS/ATP IL-1B secretion, AlphaLISA, 16 h; hits give low values; in the data active = activity change below about -50%; inconclusive = mostly about -30% to -49%
#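 THP-1 cells pretreated 1 hr with compounds (up to 57.5 uM final), then stimulated with LPS (250 ng/mL final) plus ATP (1.25 mM final); secreted IL-1B measured by AlphaLISA after 16 hr, decreased signal indicating inhibition.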
# HT1080 IDH1KD tx = HT-1080 IDH1 knockdown cell toxicity (counter line) | Potency, µM (series often up to 46.1 µM), usual class: cytotoxic | 360,000 compounds, 2% hits | AID 686971 | HT-1080 IDH1 knockdown viability, ATP luminescence, 48 h
#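 CellTiter-Glo luminescence after 48 h compound exposure at 37 degrees C of IDH1-knockdown HT-1080 cells in 5% FBS RPMI. %Activity scaled between DMSO wells and cell-free media wells, with curves fitted and assigned curve classes.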
# DT40 TDP1 CPT = growth inhibition of DT40 Tdp1-/-;hTDP1 cells with camptothecin (screen for TDP1 inhibitors) | Potency, µM (doses to about 46.2 µM), actives largely listed as inhibitors | 420,000 compounds, 12% hits | AID 686979 | chicken DT40 Tdp1-/-;hTDP1 cells + 20 nM CPT, ATP luminescence, 48 h; note: nearly all actives have a fitted effect of over 55% in size
#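 Cell growth measured by CellTiter-Glo luminescence after a minimum 48 h, 37 C compound exposure with 20 nM CPT in Tdp1-knockout DT40 cells stably expressing hTDP1, seeded 400/well; qHTS titration format.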
# ELG1 repair inh = inhibitors of ELG1-dependent DNA repair in HEK293T cells | HEK293T ELG1-luciferase reporter, luminescence, 16 h; DNA damage induced by 5-fluorouridine | Potency, µM (series often up to 46.1 µM), actives largely listed as inhibitors | 330,000 compounds, 2.3% hits; note: nearly all actives have a fitted effect of over 55% in size
#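 DMSO vehicle served as the neutral condition. Each well held 2,000 cells given 5-fluorouridine plus compound; after 16 hr at 37 °C/5% CO2, ONE-Glo was added and luciferase measured 30 min later.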
# TDP1 cell noCPT = qHTS for Inhibitors of human tyrosyl-DNA phosphodiesterase 1 (TDP1): qHTS in cells in absence of CPT | DT40 Tdp1-/- hTDP1 cells, no CPT, ATP luminescence, 48 h | Potency, µM (top dose mostly 46.2 µM), usual class: inhibitors | 420,000 compounds, 15% hits | AID 686978, 2013; note: nearly all actives have a fitted effect of over 55% in size
#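 A cellular qHTS used chicken DT40 cells lacking endogenous Tdp1 but carrying stably transfected human TDP1. Compounds were applied without camptothecin, and cell growth kinetics were judged by ATP-dependent luminescence after ≥48 hr.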
# A number is an active result; i = inactive; ? = inconclusive; nt = no result given; [ ] = remark or other dose. Unless noted, calls come from the whole dose curve; as a rule, active = well fitted curve in the direction sought with a large enough effect; inconclusive = small, poorly fitted or top-dose-only effect, or another doubt; inactive = no such curve, though single readings can be large; an effect the other way counts as inactive or inconclusive.
SMILES,HT1080-NT tox,IL-1B inflam inh,HT1080 IDH1KD tx,DT40 TDP1 CPT,ELG1 repair inh,TDP1 cell noCPT
COC(=O)c1ccc(C(=O)Nc2ccc3nc(-c4cccnc4)[nH]c3c2)cc1,i,i,i,i,i,5.17µM
Cc1cccc(/C(N)=N/OC(=O)N2c3ccccc3Sc3ccccc32)c1,i,i,i,?,i,20.6µM
CN(c1ncnc2onc(-c3cccc(Cl)c3)c12)C1CCCCC1,nt,nt,nt,?,nt,23µM
O=C(COC(=O)/C=C/c1cccc(Br)c1)NC1CCCC1,i,i,i,i,i,?
CCN(C(=O)CSc1nc2cc(C(=O)OC)ccc2c(=O)n1Cc1ccco1)c1cccc(C)c1,i,i,i,21µM,7.3µM,?
COC(=O)c1ccc(C(=O)NC(=S)Nc2nc3c(s2)CCCC3)cc1,i,i,i,?,?,16µM
O=c1[nH]c2c(cnn2-c2ccc(Cl)cc2)c(=O)n1-c1cccc(Cl)c1,i,i,i,?,i,29µM
COc1ccc(Cl)cc1NC(=O)C(C)n1nnc2sc3c(c2c1=O)CCCC3 (centres undefined),nt,nt,nt,21µM,nt,13µM
CC(=O)c1ccc(NC(=O)CSc2nc3nn(-c4ccccc4)c(=O)c-3c3n2CCCCC3)cc1,i,i,i,26µM,nt,16µM
Cc1ccccc1C(=O)N(Cc1ccc(N(C)C)cc1)Cc1ccco1,nt,nt,nt,?,nt,18.4µM
CC(=O)c1ccc(N2CCN(C(=S)Nc3ccc(Oc4ccccc4)cc3)CC2)cc1,i,-66,?,?,5.8µM,7.3µM
CCc1cc(/C(Cc2ccccn2)=N\Nc2ccccc2)c(O)cc1O,i,-76,?,?,i,i
COc1ccc(/C=c2\s/c(=C/C(=O)c3ccc(C)cc3)[nH]c2=O)cc1OC,i,i,i,?,?,18.4µM
COc1cc(NC(=O)c2cc(S(=O)(=O)N3CCCCC3)ccc2N2CCOCC2)cc(OC)c1,i,i,i,21µM,?,21µM
COc1ccc(C(O)(CCN2CCOCC2)c2ccccc2)cc1 (centres undefined),i,i,i,i,i,i
CC(C)(C)OC(=O)N1CCC(c2c(C(=O)NCc3ccccn3)cnn2-c2ccccc2Cl)CC1,nt,nt,nt,?,nt,i
CCCCc1cc(=O)oc2c(C)c(OCC(=O)N3C[C@H]4C[C@@H](C3)c3cccc(=O)n3C4)ccc12,i,i,i,?,?,i
Cn1c(N)c(C(=O)CSc2nnc(C3CC3)n2Cc2ccccc2)c(=O)[nH]c1=O,i,i,i,i,i,i
Cc1noc(Cn2c(=O)c3ccccc3n(CC(=O)Nc3ccccc3C(F)(F)F)c2=O)n1,nt,nt,nt,i,nt,i
CC(=O)c1c(C)[nH]c(C(=O)OCC(=O)C(C)(C)C)c1C,i,i,i,i,?,i
COc1cc(/C=N/NC(=O)c2ccccn2)ccc1OC(=O)c1cccs1,i,i,i,i,i,i
O=C(Cc1ccc(Cl)cc1Cl)NCc1cccnc1,i,i,i,i,?,i
O=C1NNC(=O)C1c1ccccc1,i,i,i,i,i,i
Cc1csc2c(NCCCN3CCOCC3)ncnc12,i,i,i,i,?,i
COc1ccc(NC(=O)Cn2nnnc2-c2ccccc2F)c(C)c1,nt,nt,nt,i,nt,i
SMILES,HT1080-NT tox,IL-1B inflam inh,HT1080 IDH1KD tx,DT40 TDP1 CPT,ELG1 repair inh,TDP1 cell noCPT
CN1CCN(C(=O)C(=O)Nc2c3c(nn2-c2ccc(Cl)cc2)CSC3)CC1,nt,nt,nt,i,nt,i
CCc1ccc(Sc2cc(C(=O)NCCN3CCOCC3)c3ccccc3n2)cc1,i,?,i,?,?,15µM
Cc1ccccc1Cn1c2ccccc2c2cnn(CC(=O)N3CCN(c4ccccc4)CC3)c(=O)c21,i,i,i,?,i,?
CCOc1ccc(C2CC(=O)c3c([nH]c(C(=O)OCCOc4ccccc4)c3C)C2)cc1 (centres undefined),nt,nt,nt,13µM,nt,14.6µM
Cc1ccc(/C=N/N=C2/NC(=O)C(CC(=O)Nc3ccccc3)S2)o1 (centres undefined),i,i,i,i,i,i
COc1ccc(NC(=O)CN2C(=O)C3CC=CCC3C2=O)cc1Cl (centres undefined),i,i,i,i,nt,i
COC(=O)c1ccccc1-n1cc2c(c1-c1cccc(C)c1)c(=O)n(C)c(=O)n2C,nt,nt,nt,10µM,nt,7.3µM
CCN(CC)c1ccc(NC(=O)c2ccccc2)cc1S(=O)(=O)Nc1ccccc1OC,i,i,i,?,?,16µM
O=C(Cn1ncc2c3ccccc3n(Cc3ccc(F)cc3)c2c1=O)N1CCN(c2ncccn2)CC1,i,i,i,18µM,?,16µM
Cc1cc(Cl)cc(C)c1OCCNCc1ccccc1,18.4µM,-96.0,?,?,i,20.6µM
O=C(NCc1ccccc1)c1ccc(CSc2nc3cccnc3n2Cc2ccccc2)cc1,nt,nt,nt,4.6µM,nt,18µM
CC1=C/C(=C(/c2cc(C)c(O)c(Br)c2)c2ccccc2S(=O)(=O)O)C=C(Br)C1=O,?,-71,?,?,?,?
CCCCNC(=O)Cn1c(=O)oc2cc(S(=O)(=O)N3CC(C)CC(C)C3)ccc21 (centres undefined),i,i,i,11.6µM,i,?
Cc1ccc(CN(Cc2ccco2)C(=O)c2ccco2)cc1,i,i,i,?,i,i
Cc1ccc(-c2noc(COc3ccc(Br)c(C)c3)n2)cc1,nt,nt,nt,i,nt,i
Cc1ccc(NC(=O)CN(C)C(=O)Cn2c(=O)oc3ccccc32)cc1,i,i,i,i,i,?
O=c1c(-c2cccs2)nc2cnc(Oc3cccc(Cl)c3)nc2n1C1CC1,nt,nt,nt,i,nt,i
CCCCC1CCC(C(=O)N2CC(=O)Nc3ccc(Br)cc3C2c2ccc(F)cc2)CC1 (centres undefined),nt,nt,nt,23µM,nt,13µM
CCn1c(SCC(=O)Nc2cccc(C)c2)nc2nc3c(cc2c1=O)COC(C)(C)C3,i,-83.0,i,25.9µM,18.3µM,18.4µM

# Compound activity from PubChem BioAssay.
